Compound activity from PubChem.
KDM4E inh = inhibitors of human JMJD2E histone demethylase; JMJD2E catalytic domain, FDH-coupled NADH fluorescence (FDH is formaldehyde dehydrogenase); Potency, µM (series often up to 57.1 µM), without a hit: at the top dose activity change, negative = inhibition, most hits filed as inhibitors; hit rate 1.6% among 230,000; active = well fitted inhibition curve with a large enough effect, not every such curve was filed as active; inconclusive = small, poorly fitted or top-dose-only effect, or another doubt; inactive = no such curve, though single readings can be large or run the other way;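 also: 0% = wells with enzyme and -100% = buffer wells without enzyme; nearly all actives have a fitted effect of over 50% in size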
Target sequence (B2RXH2 1-337 limits assumed): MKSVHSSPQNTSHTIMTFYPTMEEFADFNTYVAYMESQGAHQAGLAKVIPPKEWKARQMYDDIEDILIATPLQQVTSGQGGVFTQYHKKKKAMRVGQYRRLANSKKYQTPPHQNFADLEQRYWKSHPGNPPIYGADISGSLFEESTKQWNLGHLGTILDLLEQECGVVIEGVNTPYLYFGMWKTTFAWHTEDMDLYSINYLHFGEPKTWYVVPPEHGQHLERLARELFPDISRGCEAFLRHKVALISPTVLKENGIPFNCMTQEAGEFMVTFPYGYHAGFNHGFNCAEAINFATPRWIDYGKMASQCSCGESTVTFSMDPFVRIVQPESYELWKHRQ
NPSR antag = antagonists of human neuropeptide S receptor cAMP signaling. Potency, µM (series often up to 38.3 µM), inactives show top-dose activity change, negative = inhibition, hits mostly inhibitors. hit rate 1% among 220,000. AID 1461. CHO-NPSR cells, cAMP TR-FRET, antagonist mode. Q6W5P4; also: % is scaled to controls: 0 for no effect and ±100 for the full control effect; nearly all actives have a fitted effect of over 50% in size
KAT2A inh = GCN5L2 (KAT2A) acetyltransferase inhibition | Q92830 | GCN5L2 HAT assay, ThioGlo1 CoA-SH fluorescence | Potency, µM (highest dose often 58.9 µM), inactives show top-dose activity change, negative = inhibition, most hits filed as inhibitors | hit rate 0.21% among 390,000 | AID 504327; also: % is scaled to controls: 0 for no effect and ±100 for the full control effect
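Fluorescence readout, Ex340nm/Em540nm: ThioGlo1 (50uM final) reacts with free CoA thiol released as 20nM GCN5L2 acetylates H3(1-25) peptide (75uM) using acetyl-CoA (70uM). Compound and enzyme sat 15 min beforehand; 20 min room-temperature reaction.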
Sfp inh = inhibitors of Bacillus subtilis Sfp phosphopantetheinyl transferase; Q9F4F7; Biochemical Sfp PPTase activity, qHTS; Potency, µM, for the others: largest response in the series, negative = inhibition, hits mostly inhibitors; hit rate 3.5% among 310,000; AID 1490;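 also: the enzyme is Sfp with the accession as filed and its product quenches rhodamine fluorescence; 0% = enzyme reaction without inhibitor and -100% = no enzyme wells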
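Step 1, compound plus 15 nM Sfp-PPTase, 15 min, room temperature. Step 2, add rhodamine-CoA (5 uM) and BHQ-2-YbbR (12.5 uM). Step 3, read 525/598 nm fluorescence at 0 and 30 min.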
Epigenetic derep = derepresses silenced GFP reporter in murine cells; hit rate 0.2% among 280,000; Potency, µM (series often up to 53.9 µM), inactives show at the top dose GFP activation, actives largely listed as activators; murine LDR cells, GFP reporter derepression, 30 h; also: % of control where 0% means no effect; nearly all actives have a fitted effect of over 60% in size
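In this reporter-derepression format, murine cells bearing a silenced integrated CMV-GFP locus incubate with test compound (30 h, 37 C), then are washed and imaged; fluorescent objects of 20–120 um count as induced cells.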
IMPase Li inh = IMPase inhibition in cells with lithium potentiation. Potency, µM (doses to about 59.4 µM), for the others: at the highest dose activity, negative = IMPase inhibition, actives largely listed as inhibitors. hit rate 0.35% among 210,000. CHO-M1 cells, IP1 TR-FRET (IP-One), carbachol + lithium;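 also: IP1 builds up when IMPase is blocked and the TR-FRET signal falls; plate controls were basal vehicle for no effect and high inhibitor control for full effect; nearly all actives have a fitted effect of over 50% in size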
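CHO-M1, 2000 cells/well, 16–30 h culture; cpd + low Li+, 30 min 37C; lysis with d2-IP1/Eu-anti-IP1 Ab, 10 min RT; TR-FRET 665/620 ratio and 620 channel; AC50 via Hill.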
The depositor's hits bear a star; u = inconclusive; x = no result given; [ ] = remark or other dose. The list is not random: actives were taken first. Their share in the collection is about 3.6%. Unless noted, calls follow the shape of the dose curve; as a rule, active = well fitted curve in the direction sought with a large enough effect; inconclusive = small, poorly fitted or top-dose-only effect, or another doubt; inactive = no such curve, though single readings can be large; an effect the other way counts as inactive or inconclusive. Potency is read from the fitted curve at half-maximal effect.

SMILES	KDM4E inh	NPSR antag	KAT2A inh	Sfp inh	Epigenetic derep	IMPase Li inh
Oc1ccc(/C=N/n2c(COc3ccccc3)n[nH]c2=S)cc1O	x	x	-13.9%	56.2µM*	x	x
Cc1ccc(NC(=O)CSC2=C(C#N)C(c3ccco3)C3=C(CCCC3=O)N2)cc1 (stereo unspecified)	u	u	-9.8%	10µM*	-3.3%	19.3%[38.3 µM]
Cc1cccn2cc(CNC(=O)c3ccco3)nc12	u	0.8%[46.1 µM]	35.5µM*	8.7%	-1.2%	4.1%[38.3 µM]
CCCC(=O)Nc1ccc(-c2csc(N/N=C\c3ccncc3)n2)cc1	u	-27.8%	-16.9%	25.1µM*	-5.7%	x
C[C@@H]1C(=O)O[C@H]2C[C@@]34[C@H]5C[C@@H](C(C)(C)C)[C@]36[C@H](OC(=O)[C@H]6O)O[C@]4(C(=O)O5)[C@]21O	x	x	-4.6%	5.1%	x	x
C#CCSC1=C(C#N)C(c2cccs2)C(C(=O)OCC)=C(C)N1 (stereo unspecified)	u	-7.6%[46.1 µM]	-2.0%	28.2µM*	-1.0%	23.3%[38.3 µM]
CNc1n[nH]c(=S)s1	-18.4%	6.8%	u	35.5µM*	0.1%	x
O=C(O)Cc1sc(Nc2ccccc2)nc1-c1cccs1	-4.5%	-19.0%	-1.2%	50.1µM*	1.1%	x
NC(=O)[C@@H]1CCCN1C(=O)C(Cc1cnc[nH]1)NC(=O)C1CCC(=O)N1 (stereo partly specified)	x	x	1.9%	4.5%	x	x
COc1cc(/C=C2\SC(N)=NC2=O)cc(Br)c1O	x	x	u	4.1%	x	x
OC[C@@H]1O[C@](CO)(O[C@H]2O[C@H](CO)[C@@H](O)[C@H](O)[C@H]2O)[C@H](O)[C@H]1O	x	x	-10.5%	13.2%	x	x
CCOc1cc(/C=C2\C(=O)N(Cc3ccco3)C(C)=C2C(=O)OC)ccc1O	4.9%	-24.6%	-1.1%	20µM*	7.9%	35.1%
CCN1C(=S)SC(=O)C1=C1C=C(C)OC(C)=C1	2.2%	-1.8%[46.1 µM]	2.2%	6.9%	1.0%	10.2%[38.3 µM]
CC1(C)CC(=O)C2=C(C1)OC(N)=C(C#N)C2c1ccc[nH]1 (stereo unspecified)	-0.9%	-15.2%	-18.7%	50.1µM*	-1.0%	4.8%
COC(=O)C1C(=O)C(C(=O)/C=C/c2ccco2)C(=O)CC1(C)C (stereo unspecified)	2.1%	x	x	56.2µM*	-2.2%	12.3%
Cc1c(Cc2ccccc2)sc(/N=C/c2ccc3ccccc3c2)c1C(N)=O	u	4.8%	3.9%	-25.2%	8.8%	-3.1%
Cc1ccc(C(C)C)c(OCC(=O)Nc2ccc(-c3nc4ncccc4o3)cc2C)c1	x	x	1.0%	x	1.9%	x
O=c1cc(-c2ccccc2Cl)oc2c(Br)ccc(O)c12	-5.2%	-3.2%	-11.5%[88.6 µM]	11.4%	-5.5%	5.1%
CC(=O)N=c1c(C#N)cc2c(=O)n3ccccc3nc2n1CCCOC(C)C	u	23.1%	0.5%	89.1µM*	1.8%	x
CSCC[C@H](NC(=O)[C@H](CCCN=C(N)N)NC(=O)[C@@H]1CCCN1C(=O)[C@H](Cc1ccccc1)NC(=O)[C@H](C)NC(=O)[C@H](CC(C)C)NC(=O)[C@H](Cc1ccc(O)cc1)NC(=O)[C@H](CC(N)=O)NC(=O)[C@@H](N)CCSC)C(N)=O	x	x	-12.1%	6.1%	x	x
COc1ccc2[nH]cc(CCN=C(NC(=O)c3cccc(Cl)c3)Nc3nc(C)cc(C)n3)c2c1	x	x	-4.8%	x	0.0%	x
Cc1cccc(C(=O)Nc2ccc(S(=O)(=O)N3CCC(c4nc5ccccc5s4)CC3)cc2)c1	x	x	-0.5%	x	3.5%	x
Cc1cc(/C=C2/NC(=O)NC2=O)c(C)n1-c1ccccn1	25.1µM*	-21.3%	-6.7%	10.9%	-0.9%	11.3%
CCOc1ccc(/C(O)=C2/C(=O)C(=O)N(CCOCCO)C2c2ccc(F)cc2)cc1 (stereo unspecified)	-5.7%	23.7%[46.1 µM]	-3.8%	16.7%	-1.0%	11.2µM*
O=C(O)c1cccc(NN=C2c3ccccc3-c3ccccc32)c1	2.6%	-2.4%	-22.5%	13.1%	-3.4%	1.2%
COc1ccc2c(c1)C(c1ccccc1OC)CC(=O)O2 (stereo unspecified)	x	x	u	0.0%	-2.1%	0.6%
CCCCCCCCCCCCCCCCSCC(COC)COP(=O)([O-])OCC[N+](C)(C)C (stereo unspecified)	x	x	-12.8%	-0.5%	x	x
Cc1ccc(-c2cc(-c3coc4ccccc4c3=O)c3c(n2)-c2ccccc2OC3)cc1	x	x	-7.7%	x	4.3%	x
COC(=O)CSc1nc2nc(-c3cccs3)cc(C(F)(F)F)c2c(=O)[nH]1	x	x	-9.6%	11.7%	x	x
CCOC(=O)c1ccc(N2C(=O)C=CC2=O)cc1	2.1%	u	u	3.55µM*	4.6%	55.6%[38.3 µM]
